Source: PubChem BioAssay (NCATS)
Records with an inconclusive call do not appear. The source made the active and inactive calls. Calls come from the whole dose curve; as a rule, active = well fitted curve in the direction sought with a large enough effect; inconclusive = small, poorly fitted or top-dose-only effect, or another doubt; inactive = no such curve, though single readings can be large; an effect the other way counts as inactive or inconclusive.

How the values were obtained:
[1] = target: Glutathione peroxidase 1 (Homo sapiens) (UniProt P07203); experiment: Primary qHTS Assay for Inhibitors of Recombinant Selenoprotein Glutathione Peroxidase 1 (GPX1) (AID 1845191); note: nearly all actives have a fitted effect of over 65% in size
In short: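 NADPH consumption tracked by fluorescence at 340/450 nm between t=0 and t=15 min, room temperature. Final mix: 10 nM GPX1, 100 nM glutathione reductase, 1 mM GSH, 0.5 mM NADPH, 0.5 mM cumene hydroperoxide, 0.01% BSA; 30 min compound–enzyme preincubation.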

[2] = target: Phospholipid hydroperoxide glutathione peroxidase GPX4 (Homo sapiens) (UniProt P36969); experiment: Primary qHTS Assay for Inhibitors of Recombinant Selenoprotein Glutathione Peroxidase 4 (GPX4) (AID 1845192); note: nearly all actives have a fitted effect of over 65% in size
In short: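 NADPH consumption followed by fluorescence at 340/450 nm, t=0 and after 15 min at room temperature. Reaction started with cumene hydroperoxide (0.5 mM final) after 30 min compound–GPX4 preincubation; final 200 nM GPX4, 100 nM GR, 1 mM GSH, 0.5 mM NADPH.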

[3] = target: Luciferin 4-monooxygenase (Photinus pyralis) (UniProt P08659); experiment: Primary firefly luciferase (FLuc) qHTS assay for identification of artifact compounds. (AID 1845220); note: nearly all actives have a fitted effect of over 60% in size
In short: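 FLuc 10 nM; luciferin 10 uM; ATP 10 uM; Tris-acetate pH 7.6, Mg-acetate 10 mM; 15 min RT preincubation; 5 min reaction; luminescence.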

[4] = Primary fluorescence-based thiol-reactive (MSTI) qHTS assay for identification of artifact compounds. (AID 1845221); note: nearly all actives have a fitted effect of over 65% in size; note: potency is the fitted concentration of half-maximal effect
In short: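 Compounds were incubated 1 h at room temperature in the dark with the MSTI probe (4 uM) in PBS pH 7.4, 2% DMSO. Signals were normalized between Acetyl-MSTI and MSTI.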

[5] = test system: Nanoluciferase (engineered Oplophorus gracilirostris luciferase); experiment: Primary Nanoluciferase (NLuc) qHTS assay for identification of artifact compounds. (AID 1845222);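 note: NLuc secreted into diluted conditioned medium of S16 cells; series mostly up to about 54 µM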
In short: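 NLuc from S16 cell medium (1:55) plus test compounds, 15 min, room temperature. Luminescence after Nano-Glo (1:100) addition, 5 min.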

[6] = Primary redox qHTS assay for identification of artifact compounds. (AID 1845223); note: potency is the fitted concentration of half-maximal effect
In short: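 Redox-cycling detection via DTT (250 uM final) oxidation coupled to Amplex Red (25 uM)/HRP (250 mU/mL) in HBSS. 15 min preincubation plus 30 min after DTT, room temperature. Ex/Em 525/598 nm; 4-parameter Hill fit against DMSO and 10 uM DA3003.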

Measured: Potency

Sequence of Glutathione peroxidase 1 (Homo sapiens) (P07203 whole entry, looked up): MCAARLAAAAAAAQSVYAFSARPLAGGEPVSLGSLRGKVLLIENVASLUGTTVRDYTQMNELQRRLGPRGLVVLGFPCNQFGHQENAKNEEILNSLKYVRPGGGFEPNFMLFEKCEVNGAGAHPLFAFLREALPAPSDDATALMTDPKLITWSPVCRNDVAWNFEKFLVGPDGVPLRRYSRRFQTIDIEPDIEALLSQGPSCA
Sequence of Phospholipid hydroperoxide glutathione peroxidase GPX4 (Homo sapiens) (P36969 whole entry, looked up): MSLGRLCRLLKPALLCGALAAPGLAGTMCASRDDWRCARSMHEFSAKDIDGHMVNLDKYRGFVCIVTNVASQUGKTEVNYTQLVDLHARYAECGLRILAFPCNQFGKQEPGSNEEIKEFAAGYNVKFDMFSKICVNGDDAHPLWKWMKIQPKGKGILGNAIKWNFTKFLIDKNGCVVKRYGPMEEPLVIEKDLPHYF

CN(C)c1nc(NC2CCC(NCCc3ccc(Br)cc3OC(F)(F)F)CC2)nc2ccccc12 (configuration not stated)
inactive: all assays above

NC(=O)c1cnc(NCCc2ccc(O)c(Cl)c2)nc1NCc1ccccc1
inactive: all assays above

Cc1cccc(-c2[nH]c(Cc3cccc(C(N)=O)c3)nc2-c2ccc3nccnc3c2)n1
inactive: all assays above

C[C@@H]1C(=O)O[C@H]2C[C@]34[C@H]5C[C@@H](C(C)(C)C)[C@]36[C@@H](OC(=O)[C@H]6O)O[C@]4(C(=O)O5)[C@]21O
inactive: all assays above

CON(C)C(=O)[C@H](O)[C@H](Cc1ccccc1)NC(=O)c1cc2cc(Cl)ccc2[nH]1
inactive: all assays above

O=C(Nc1ccccc1)N1CCN(Cc2ccc3ccccc3n2)CC1
inactive: all assays above

N#Cc1ccc2[nH]cc(CCCCN3CCN(c4ccc5oc(C(N)=O)cc5c4)CC3)c2c1
inactive: all assays above

COc1cc(O)c2c(c1)C1=C[C@H](O)[C@@H](O)C[C@]1(C)OC2=O
inactive: all assays above

C[C@@H]1CN(Cc2ncccn2)C[C@H]1c1nc2c(cnn2C2CCOCC2)c(=O)[nH]1
inactive: all assays above

COC(=O)c1c(C)cc(OC(=O)c2c(C)cc(OC)cc2OC)cc1O[C@@H]1O[C@H](CO)[C@@H](O)[C@H](O)[C@H]1O
active: [6] 2.92 µM
inactive: all other assays above

C=C1C(=O)OC2CC(C)=C(C(C)CCCO)C(O)C12 (configuration not stated)
active: [4] 5.97 µM
inactive: all other assays above

COc1ccc(Oc2cc(C)c(-c3csc(NC(=O)c4ccncc4)n3)c(C)c2)cc1
inactive: all assays above

C=C(C)C1CCC2(C(=O)O)CCC3(C(=O)O)C(CCC4C5(C)CCC(O)C(C)(C(=O)O)C5CCC43C)C12 (configuration not stated)
inactive: all assays above

O=C(NCc1ccc(F)cc1)C(=O)c1c[nH]c2ccccc12
inactive: all assays above

C=C1C(=O)O[C@@H]2C[C@H](C)[C@@]3(O)C=C(C(C)=O)[C@]4(CC3C[C@H]12)C(=O)O[C@H]1C[C@@H](C)C(CCC(C)=O)=CC[C@H]14 (some centres not stated)
inactive: all assays above

C[C@@H]1O[C@@H](OC[C@H]2O[C@@H](Oc3cc(O)cc4c3C(=O)C(O)(Cc3ccc(O)cc3)O4)[C@H](O)[C@@H](O)[C@@H]2O)[C@H](O)[C@H](O)[C@H]1O (some centres not stated)
inactive: all assays above

C=C1C(=O)OC2C1C(O)CC1(C)C(O)CCC(C=O)C21 (configuration not stated)
inactive: all assays above

CC(C)=C/C=C\[C@H](C)[C@H]1CC[C@]2(C)C[C@@H]3C(C)=CC(=O)C3/C(CO)=C\C[C@@H]12 (some centres not stated)
inactive: all assays above

COc1cc(C(=O)OC[C@@]2(O)CO[C@@H](O[C@H]3[C@H](Oc4ccc(C(=O)O)cc4OC)O[C@H](CO)[C@@H](O)[C@@H]3O)[C@@H]2O)ccc1O
inactive: all assays above

C[C@@H]1C[C@@H]([C@@H](O)C(C)(C)O)O[C@H]2C[C@@]3(C)C(=C12)C[C@H](O)[C@H]1[C@@]2(C)CCC(=O)C(C)(C)C2CC[C@@]13C (some centres not stated)
inactive: all assays above

C/C1=C\CCC2=C[C@@H](OC2=O)c2c(C)coc2C1
active: [4] 11.9 µM
inactive: all other assays above

C=C[C@H]1C(O[C@@H]2O[C@H](CO)[C@@H](O)[C@H](O)[C@H]2O)OC=C2C(=O)N3CCc4c([nH]c5ccccc45)[C@H]3C[C@H]21 (some centres not stated)
inactive: all assays above
